This is an account of results in article PMC7862700, “An all-to-all approach to the identification of sequence-specific readers for epigenetic DNA modifications on cytosine”.

Common to all, as to assay: DAPPL (digital affinity profiling via proximity ligation, sequencing); 10 mM Tris-HCl pH 7.5, 50 mM NaCl, 1 mM DTT, 4% glycerol, room temperature, 30 min; GST-TFs on glutathione beads, 16-mer random dsDNA library, 0.1% formaldehyde crosslink after washing; high values mean tight binding
In one experiment the target is T1, FEV (Homo sapiens, UniProt Q99581 1-238).
T1 sequence: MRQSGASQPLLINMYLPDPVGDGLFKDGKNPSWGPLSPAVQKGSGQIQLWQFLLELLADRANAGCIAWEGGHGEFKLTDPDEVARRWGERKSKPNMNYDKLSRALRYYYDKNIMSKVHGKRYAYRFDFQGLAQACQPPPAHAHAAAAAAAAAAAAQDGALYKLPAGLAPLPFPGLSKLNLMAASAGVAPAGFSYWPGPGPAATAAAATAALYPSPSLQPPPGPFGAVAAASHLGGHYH
To be noted: protein: recombinant; tags: N-terminal GST; dsDNA, one strand shown. In outline:
(§1)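 Binding signal is given per hexamer as its read frequency for a factor divided by its frequency in the tag-only sample. GST-fused human transcription factors were expressed in yeast, captured on glutathione beads, barcoded with DNA and pooled with that sample, then incubated with 200 nmole of a 16-mer random double-stranded DNA library in Tris/NaCl/DTT/glycerol buffer for 30 min at room temperature. The pools were then washed, crosslinked, proximity-ligated, amplified by PCR and sequenced on an Illumina NextSeq500.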

The target in the next experiment is ETV5 (Homo sapiens, UniProt P41161 1-510). As to conditions: protein: recombinant; tags: N-terminal GST; dsDNA, one strand shown. In outline:
as §1

For another experiment, the target named is HSF1 (Homo sapiens, UniProt Q00613 1-529). As to conditions: protein: recombinant; tags: N-terminal GST; chain copies: 3; dsDNA, one strand shown. In outline: as §1
Another experiment deals with ELF4 (Homo sapiens, UniProt Q99607 1-663). To be noted: protein: recombinant; tags: N-terminal GST; dsDNA, one strand shown. In outline:
as §1

The target of a further experiment is T2, ETV2 (Homo sapiens, UniProt O00321 1-342).
T2 sequence: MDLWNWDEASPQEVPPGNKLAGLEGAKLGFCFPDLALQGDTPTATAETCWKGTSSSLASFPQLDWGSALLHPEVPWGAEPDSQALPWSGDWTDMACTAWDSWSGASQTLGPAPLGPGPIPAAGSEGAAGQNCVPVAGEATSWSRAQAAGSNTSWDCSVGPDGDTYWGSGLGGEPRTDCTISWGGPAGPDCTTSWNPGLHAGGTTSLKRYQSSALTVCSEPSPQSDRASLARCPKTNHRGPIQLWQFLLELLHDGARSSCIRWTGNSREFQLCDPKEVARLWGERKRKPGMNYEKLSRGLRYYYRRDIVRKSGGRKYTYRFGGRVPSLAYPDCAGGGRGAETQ
As to conditions: protein: recombinant; tags: N-terminal GST; dsDNA, one strand shown. A digest of the protocol:
as §1

Another experiment has as its target CRX (Homo sapiens, UniProt O43186 1-299). To be noted: protein: recombinant; tags: N-terminal GST; dsDNA, one strand shown. A digest of the protocol: as §1
A further experiment concerns the target ETV1 (Homo sapiens, UniProt P50549 1-477). To be noted: protein: recombinant; tags: N-terminal GST; dsDNA, one strand shown. A digest of the protocol: as §1
The next experiment has as its target T3, ELK4 (Homo sapiens, UniProt P28324-2 1-405).
T3 sequence: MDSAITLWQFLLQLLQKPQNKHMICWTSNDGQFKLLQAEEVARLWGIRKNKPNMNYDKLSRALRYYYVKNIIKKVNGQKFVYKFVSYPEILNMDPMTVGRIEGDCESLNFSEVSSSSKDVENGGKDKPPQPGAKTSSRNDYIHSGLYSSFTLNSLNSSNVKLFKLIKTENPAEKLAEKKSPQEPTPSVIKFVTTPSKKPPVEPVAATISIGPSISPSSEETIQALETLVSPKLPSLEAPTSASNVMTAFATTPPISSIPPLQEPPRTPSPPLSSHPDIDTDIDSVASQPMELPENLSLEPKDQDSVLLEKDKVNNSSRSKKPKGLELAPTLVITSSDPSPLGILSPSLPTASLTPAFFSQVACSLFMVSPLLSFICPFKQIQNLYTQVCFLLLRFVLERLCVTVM
To be noted: protein: recombinant; tags: N-terminal GST; dsDNA, one strand shown. A digest of the protocol:
as §1

The target in another experiment is T4, ELF3 (Homo sapiens, UniProt P78545 1-371).
T4 sequence: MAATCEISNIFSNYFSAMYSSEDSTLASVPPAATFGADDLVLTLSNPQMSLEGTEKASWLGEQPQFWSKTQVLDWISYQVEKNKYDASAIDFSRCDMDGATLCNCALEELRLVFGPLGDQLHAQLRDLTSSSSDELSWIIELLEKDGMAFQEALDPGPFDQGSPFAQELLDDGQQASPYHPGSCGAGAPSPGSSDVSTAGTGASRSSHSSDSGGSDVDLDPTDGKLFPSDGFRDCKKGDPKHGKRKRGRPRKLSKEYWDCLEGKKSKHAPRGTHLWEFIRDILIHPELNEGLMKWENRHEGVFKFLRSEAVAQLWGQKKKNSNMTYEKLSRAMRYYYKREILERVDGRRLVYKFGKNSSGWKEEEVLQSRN
As to conditions: protein: recombinant; tags: N-terminal GST; dsDNA, one strand shown. A digest of the protocol:
as §1

ELF4, sequence (Q99607 whole entry): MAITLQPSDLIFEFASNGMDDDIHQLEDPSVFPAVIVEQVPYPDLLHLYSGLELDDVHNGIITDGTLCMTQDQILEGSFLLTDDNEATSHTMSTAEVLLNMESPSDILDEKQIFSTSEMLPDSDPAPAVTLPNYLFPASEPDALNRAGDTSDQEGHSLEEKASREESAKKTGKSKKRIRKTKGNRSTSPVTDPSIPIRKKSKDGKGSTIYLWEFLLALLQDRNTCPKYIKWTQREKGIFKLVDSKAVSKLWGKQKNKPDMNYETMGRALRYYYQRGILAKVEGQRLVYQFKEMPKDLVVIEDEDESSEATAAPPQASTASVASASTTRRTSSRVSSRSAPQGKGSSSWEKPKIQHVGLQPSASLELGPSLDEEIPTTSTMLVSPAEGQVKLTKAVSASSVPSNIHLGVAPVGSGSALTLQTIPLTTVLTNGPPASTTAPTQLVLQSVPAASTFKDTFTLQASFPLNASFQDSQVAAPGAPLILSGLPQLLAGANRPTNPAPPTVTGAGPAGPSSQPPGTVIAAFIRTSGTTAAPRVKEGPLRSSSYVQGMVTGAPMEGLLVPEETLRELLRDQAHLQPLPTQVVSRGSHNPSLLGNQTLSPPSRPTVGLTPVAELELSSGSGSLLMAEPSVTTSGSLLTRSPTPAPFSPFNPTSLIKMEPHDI
CRX, sequence (O43186 whole entry): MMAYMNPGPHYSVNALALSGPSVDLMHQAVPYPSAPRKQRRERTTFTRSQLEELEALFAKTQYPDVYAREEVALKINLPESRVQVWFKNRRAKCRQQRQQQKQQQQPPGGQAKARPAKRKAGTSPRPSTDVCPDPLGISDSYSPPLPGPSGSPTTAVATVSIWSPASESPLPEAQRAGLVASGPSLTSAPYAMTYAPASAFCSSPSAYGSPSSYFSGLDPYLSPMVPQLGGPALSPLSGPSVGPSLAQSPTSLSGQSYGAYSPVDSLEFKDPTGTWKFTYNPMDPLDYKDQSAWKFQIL
ETV5, sequence (P41161 whole entry): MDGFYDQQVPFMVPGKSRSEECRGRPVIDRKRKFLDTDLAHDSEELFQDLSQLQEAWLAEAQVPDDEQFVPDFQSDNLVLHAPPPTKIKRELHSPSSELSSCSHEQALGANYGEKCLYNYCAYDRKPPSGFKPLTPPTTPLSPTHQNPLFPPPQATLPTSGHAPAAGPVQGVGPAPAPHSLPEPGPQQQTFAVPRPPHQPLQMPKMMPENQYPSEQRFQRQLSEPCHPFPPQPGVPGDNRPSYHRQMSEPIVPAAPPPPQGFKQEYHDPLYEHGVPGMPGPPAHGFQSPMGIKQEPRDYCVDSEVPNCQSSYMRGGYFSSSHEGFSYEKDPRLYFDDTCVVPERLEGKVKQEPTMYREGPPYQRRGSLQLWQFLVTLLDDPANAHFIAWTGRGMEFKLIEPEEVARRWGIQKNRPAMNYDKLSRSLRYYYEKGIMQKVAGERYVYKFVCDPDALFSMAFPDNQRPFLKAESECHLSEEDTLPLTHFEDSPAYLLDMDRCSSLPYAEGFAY
HSF1, sequence (Q00613 whole entry): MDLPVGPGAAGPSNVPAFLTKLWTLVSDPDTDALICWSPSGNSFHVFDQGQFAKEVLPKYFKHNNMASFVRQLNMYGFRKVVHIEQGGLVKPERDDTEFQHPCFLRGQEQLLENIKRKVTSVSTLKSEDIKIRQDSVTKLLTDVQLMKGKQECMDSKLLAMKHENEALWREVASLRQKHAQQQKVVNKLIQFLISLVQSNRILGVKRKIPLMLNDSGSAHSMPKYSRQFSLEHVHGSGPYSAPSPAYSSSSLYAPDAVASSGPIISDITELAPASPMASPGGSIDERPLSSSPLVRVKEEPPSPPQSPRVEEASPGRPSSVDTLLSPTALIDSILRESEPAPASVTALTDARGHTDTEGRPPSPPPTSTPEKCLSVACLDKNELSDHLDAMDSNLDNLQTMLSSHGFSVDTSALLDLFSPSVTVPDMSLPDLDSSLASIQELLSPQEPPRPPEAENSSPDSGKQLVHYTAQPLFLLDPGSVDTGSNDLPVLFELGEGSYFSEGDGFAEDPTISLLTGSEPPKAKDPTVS
ETV1, sequence (P50549 whole entry): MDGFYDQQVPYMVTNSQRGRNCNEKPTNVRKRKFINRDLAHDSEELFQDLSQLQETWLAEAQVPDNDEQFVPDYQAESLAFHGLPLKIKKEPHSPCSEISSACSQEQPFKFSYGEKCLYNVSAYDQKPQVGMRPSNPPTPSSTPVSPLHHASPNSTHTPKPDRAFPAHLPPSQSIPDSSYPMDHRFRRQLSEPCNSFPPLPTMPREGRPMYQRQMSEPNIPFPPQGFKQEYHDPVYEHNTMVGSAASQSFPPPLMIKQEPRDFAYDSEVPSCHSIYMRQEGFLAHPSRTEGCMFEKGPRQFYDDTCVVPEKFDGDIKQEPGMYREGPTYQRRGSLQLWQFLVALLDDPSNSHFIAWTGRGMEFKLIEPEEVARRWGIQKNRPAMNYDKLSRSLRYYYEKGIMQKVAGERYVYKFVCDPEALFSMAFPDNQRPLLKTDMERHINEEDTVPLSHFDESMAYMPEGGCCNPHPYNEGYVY

Consider TAGATC, for which the binding signal in the experiment with FEV was 1.06 fold enrichment (6-mer frequency, TF over GST control); in the experiment with ETV5, 1.06 fold enrichment (6-mer frequency, TF over GST control); with HSF1 it was 1.49 fold enrichment (6-mer frequency, TF over GST control); with ELF4 it was 1.13 fold enrichment (6-mer frequency, TF over GST control); with ETV2 it was 1.2 fold enrichment (6-mer frequency, TF over GST control); in the experiment with CRX it was 1.51 fold enrichment (6-mer frequency, TF over GST control). For the same sequence, the binding signal in the experiment with ETV1 is 1.04 fold enrichment (6-mer frequency, TF over GST control).
As for TGACGA, the binding signal is 1.05 fold enrichment (6-mer frequency, TF over GST control) with FEV; 1.13 fold enrichment (6-mer frequency, TF over GST control) with ETV5; 1.01 fold enrichment (6-mer frequency, TF over GST control) with HSF1; 1.11 fold enrichment (6-mer frequency, TF over GST control) with ELF4; 1.18 fold enrichment (6-mer frequency, TF over GST control) with ELK4; 1.15 fold enrichment (6-mer frequency, TF over GST control) in the experiment with ETV2. Moreover, the binding signal was 1.08 fold enrichment (6-mer frequency, TF over GST control) with ELF3 and 1.04 fold enrichment (6-mer frequency, TF over GST control) with ETV1.
For the sequence AGCATC, the binding signal in the experiment with FEV was 1.07 fold enrichment (6-mer frequency, TF over GST control); in the experiment with ETV5, 1.03 fold enrichment (6-mer frequency, TF over GST control); in the experiment with HSF1, 1.02 fold enrichment (6-mer frequency, TF over GST control); with ELF4, 1.02 fold enrichment (6-mer frequency, TF over GST control); with ETV1, 1.08 fold enrichment (6-mer frequency, TF over GST control).
With CGGCTA, the binding signal with FEV was 1.23 fold enrichment (6-mer frequency, TF over GST control); with ETV5 it was 1.19 fold enrichment (6-mer frequency, TF over GST control); with HSF1, 1.07 fold enrichment (6-mer frequency, TF over GST control); with ELF4 it was 1.07 fold enrichment (6-mer frequency, TF over GST control); with ELK4, 1.11 fold enrichment (6-mer frequency, TF over GST control); with ELF3, 1.05 fold enrichment (6-mer frequency, TF over GST control). The binding signal with CRX was 1.18 fold enrichment (6-mer frequency, TF over GST control); with ETV1, 1.2 fold enrichment (6-mer frequency, TF over GST control).
Take ACGCCC: the binding signal was 1.12 fold enrichment (6-mer frequency, TF over GST control) with FEV; 1.16 fold enrichment (6-mer frequency, TF over GST control) with ETV5; 1 fold enrichment (6-mer frequency, TF over GST control) with HSF1; 1.2 fold enrichment (6-mer frequency, TF over GST control) with ELF4; 1.18 fold enrichment (6-mer frequency, TF over GST control) in the experiment with ELK4; 1.05 fold enrichment (6-mer frequency, TF over GST control) in the experiment with ETV2. Besides, the binding signal is 1.06 fold enrichment (6-mer frequency, TF over GST control) with ELF3 and 1.16 fold enrichment (6-mer frequency, TF over GST control) in the experiment with ETV1.
Take CCAAAT: the binding signal was 1.08 fold enrichment (6-mer frequency, TF over GST control) with FEV; 1.06 fold enrichment (6-mer frequency, TF over GST control) in the experiment with ETV5; 1.02 fold enrichment (6-mer frequency, TF over GST control) with HSF1; 1.17 fold enrichment (6-mer frequency, TF over GST control) with ELF4; 1.04 fold enrichment (6-mer frequency, TF over GST control) with ELK4; 1.11 fold enrichment (6-mer frequency, TF over GST control) with ELF3. For the same sequence, the binding signal with CRX was 1.18 fold enrichment (6-mer frequency, TF over GST control).
ACAGAT: the binding signal in the experiment with ETV5 is 1 fold enrichment (6-mer frequency, TF over GST control); with HSF1, 1.1 fold enrichment (6-mer frequency, TF over GST control); with ELF4 it was 1.05 fold enrichment (6-mer frequency, TF over GST control); with ELK4 it was 1.04 fold enrichment (6-mer frequency, TF over GST control); with ETV2, 1.05 fold enrichment (6-mer frequency, TF over GST control); with CRX, 1.27 fold enrichment (6-mer frequency, TF over GST control). The binding signal with ETV1 is 1.05 fold enrichment (6-mer frequency, TF over GST control).
ATCGCT: the binding signal with FEV is 1.06 fold enrichment (6-mer frequency, TF over GST control); with ETV5 it was 1.07 fold enrichment (6-mer frequency, TF over GST control); with HSF1, 1.08 fold enrichment (6-mer frequency, TF over GST control); in the experiment with ELF4, 1.15 fold enrichment (6-mer frequency, TF over GST control); with ELK4, 1.06 fold enrichment (6-mer frequency, TF over GST control); with ELF3, 1.05 fold enrichment (6-mer frequency, TF over GST control). The binding signal with CRX was 1.19 fold enrichment (6-mer frequency, TF over GST control); with ETV1, 1.08 fold enrichment (6-mer frequency, TF over GST control).
In the case of CATAAA, the binding signal is 1 fold enrichment (6-mer frequency, TF over GST control) with FEV; 1.03 fold enrichment (6-mer frequency, TF over GST control) in the experiment with ETV5; 1.07 fold enrichment (6-mer frequency, TF over GST control) with HSF1; 1.06 fold enrichment (6-mer frequency, TF over GST control) with ELF4; 1.08 fold enrichment (6-mer frequency, TF over GST control) in the experiment with ELF3; 1.11 fold enrichment (6-mer frequency, TF over GST control) in the experiment with CRX. Moreover, the binding signal with ETV1 is 1.03 fold enrichment (6-mer frequency, TF over GST control).
